Measured values: PubChem BioAssay AID1159580 (chemical genetic matrix, 2015)
“And” between values parts separate entries of the source, which are not always exact repeats. Equal entries are not always repeated. About 2,000 (36%) of roughly 5,500 compounds were called active. About 18% were inconclusive and are not listed. Rule as the data show it: active = normalized growth mostly below about 0.91 (no sharp cut-off); inconclusive = no clear call, values can overlap the other calls; inactive = mostly above about 0.92. The list shows a part of the results.

Test: chemical genetic growth profiling, strain panel (AID 1159580);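 also: tested at 20 µM; growth read once vehicle control cultures reached saturation at 30 °C; 1 = growth at the plate median or of vehicle wells; lower values mean less growth of the strain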
Details: S. cerevisiae deletion strains, growth OD

Measured: normalized growth

CCCN(CCC)S(=O)(=O)c1ccc(C(=O)O)cc1
inactive: locus YAL013W, strain DEP1, active compounds read low 0.992 | locus YAL021C, strain ccr4, active compounds read low 0.998 | locus YAL026C, strain drs2, active compounds read low 0.999 | locus YAL030W, strain snc1, active compounds read low 0.992 | locus YBL061C, strain skt5, active compounds read low 0.991 | locus YBR009C, strain hhf1, active compounds read low 0.997 | locus YBR021W, strain FUR4, active compounds read low 0.945 | locus YBR023C, strain chs3, active compounds read low 0.994 | locus YBR171W, strain sec66, active compounds read low 0.968 | locus YBR229C, strain ROT2, active compounds read low 1 | locus YBR231C, strain swc5, active compounds read low 0.955 | locus YBR279W, strain paf1, active compounds read low 0.996 | locus YCL011C, strain gbp2, active compounds read low 1 | locus YCL016C, strain dcc1, active compounds read low 1 | locus YCL029C, strain bik1, active compounds read low 1.02 | locus YCL069W, strain vba3, active compounds read low 0.981 | locus YCR088W, strain abp1, active compounds read low 0.993 | locus YDL005C, strain med2, active compounds read low 0.987 | locus YDL035C, strain GPR1, active compounds read low 0.998 | locus YDL040C, strain nat1, active compounds read low 0.99 | locus YDL074C, strain BRE1, active compounds read low 0.998 | locus YDL101C, strain DUN1, active compounds read low 1.01 | locus YDL134C, strain PPH21, active compounds read low 1 | locus YDL185W, strain tfp1, active compounds read low 1.01 | locus YDL192W, strain arf1, active compounds read low 1.01 | locus YDR001C, strain nth1, active compounds read low 0.987 | locus YDR069C, strain doa4, active compounds read low 0.987 | locus YDR101C, strain arx1, active compounds read low 1 | locus YDR137W, strain rgp1, active compounds read low 1.01 | locus YDR150W, strain NUM1, active compounds read low 0.998 | locus YDR159W, strain sac3, active compounds read low 1 | locus YDR162C, strain NBP2, active compounds read low 0.999 | locus YDR195W, strain ref2 0.933 | locus YDR297W, strain sur2, active compounds read low 0.998 | locus YDR318W, strain mcm21, active compounds read low 1.02 | locus YDR334W, strain swr1, active compounds read low 0.997 | locus YDR335W, strain msn5, active compounds read low 0.992 | locus YDR388W, active compounds read low 1.01 | locus YDR392W, strain spt3, active compounds read low 1.01 | locus YDR502C, strain sam2, active compounds read low 1.02 | locus YEL003W, strain gim4, active compounds read low 0.99 | locus YEL037C, strain rad23, active compounds read low 0.993 | locus YEL061C, strain CIN8 (second series), active compounds read low 0.982 | locus YEL061C, strain CIN8, active compounds read low 1 | locus YER015W, strain faa2, active compounds read low 0.999 | locus YER016W, strain bim1, active compounds read low 0.994 | locus YER110C, active compounds read low 1.01 | locus YER111C, strain swi4, active compounds read low 0.979 | locus YER155C, strain BEM2 (second series), active compounds read low 0.978 | locus YER155C, strain BEM2, active compounds read low 1.01 | locus YER167W, strain BCK2, active compounds read low 1 | locus YFR010W, strain ubp6, active compounds read low 0.983 | locus YGL078C, strain dbp3, active compounds read low 1.01 | locus YGL086W, strain mad1, active compounds read low 1 | locus YGL167C, strain pmr1, active compounds read low 0.991 | locus YGL173C, strain kem1, active compounds read low 0.976 | locus YGL227W, strain vid30, active compounds read low 0.988 | locus YGL240W, strain doc1, active compounds read low 0.976 | locus YGL248W, strain PDE1, active compounds read low 1 | locus YGL253W, strain hxk2, active compounds read low 1 | locus YGR078C, strain PAC10, active compounds read low 0.967 | locus YGR135W, strain pre9, active compounds read low 1.03 | locus YGR229C, strain SMI1, active compounds read low 0.982 | locus YGR252W, strain gcn5, active compounds read low 1 | locus YHR013C, strain ard1, active compounds read low 0.986 | locus YHR027C, strain rpn1, active compounds read low 0.999 | locus YHR030C, strain SLT2, active compounds read low 1 and 1.02 | locus YHR079C, strain IRE1 (second series), active compounds read low 1.01 | locus YHR079C, strain IRE1, active compounds read low 1.01 | locus YHR094C, strain hxt1, active compounds read low 1.01 | locus YHR129C, strain ARP1, active compounds read low 1.01 | locus YHR142W, strain chs7, active compounds read low 1 | locus YHR200W, strain rpn10, active compounds read low 1.01 | locus YIL066C, strain RNR3, active compounds read low 0.996 | locus YIL073C, strain SPO22, active compounds read low 1.08 | locus YIL125W, strain kgd1, active compounds read low 1.01 | locus YIR030C, strain dcg1, active compounds read low 1 | locus YJL092W, strain hpr5, active compounds read low 0.981 | locus YJL095W, strain BCK1 (second series), active compounds read low 0.995 | locus YJL095W, strain BCK1, active compounds read low 1.02 | locus YJL115W, strain asf1, active compounds read low 0.989 | locus YJL129C, strain trk1, active compounds read low 0.99 | locus YJL134W, strain LCB3, active compounds read low 0.997 | locus YJL154C, strain vps35, active compounds read low 0.99 | locus YJL164C, strain tpk1, active compounds read low 1.01 | locus YJL166W, strain qcr8, active compounds read low 0.966 | locus YJL168C, strain set2, active compounds read low 1 | locus YJL187C, strain SWE1 (second series), active compounds read low 1.01 | locus YJL187C, strain SWE1, active compounds read low 0.991 | locus YJR043C, strain POL32, active compounds read low 1 | locus YJR066W, strain TOR1, active compounds read low 0.965
